Experimental data: PubChem BioAssay AID488890 (Southern Research Specialized Biocontainment Screening …, 2010)
Out of some 320,000 compounds screened, about 1,300 (0.41%) were called active. About 3% were inconclusive and are not listed. How the calls were made is not given here. A selection follows. Entries with a potency or affinity are not part of this list.

Experiment: growth inhibition of non-replicating M. tuberculosis (AID 488890);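 further: plate controls were DMSO cells for no effect and high antibiotic wells for full effect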
Details: Mycobacterium tuberculosis non-replicating, at 25 µM, stronger effect = higher value
For CNC(=O)/C(C#N)=C/c1ccc(OCCOc2ccccc2)cc1, the inhibition was 63.6%. Compound O=C(N/N=C/c1cccc([N+](=O)[O-])c1)c1cccc(Br)c1 has an inhibition of -5.27%. Cc1ccc(/C=N/NC(=O)C(C)Oc2ccccc2[N+](=O)[O-])s1 (centres undefined) gave an inhibition of -10.9%. CCOc1ccc(/C=N/NC(=O)CCC(=O)Nc2ccc(F)cc2)cc1 showed an inhibition of 1.12%. In the case of O=C(N/N=C/c1ccc(O)cc1)c1cncc(Br)c1, the inhibition is reported as 17.6%. With CCOc1ccc(NC(=O)CCC(=O)N/N=C/c2ccc3c(c2)OCO3)cc1 the inhibition was 12.5%. O=C(N/N=C/c1ccc(Br)s1)c1cccc([N+](=O)[O-])c1 showed an inhibition of -22%. Cn1cccc1/C=N\NC(=O)c1cncc(Br)c1 showed an inhibition of -6.5%. Compound CCOc1ccc(NC(C)C(=O)N/N=C/c2ccc([N+](=O)[O-])cc2)cc1 (centres undefined) has an inhibition of 7.41%. COC(=O)c1c(C)[nH]c(C(=O)CSc2nnnn2-c2ccccc2)c1C gave an inhibition of -4%. Work on O=C(COC(=O)c1ccccc1NC(=O)c1ccco1)NC1CCS(=O)(=O)C1 (centres undefined) yielded an inhibition of 73.7%. With O=C(COC(=O)C1CCN(C(=O)Nc2ccccc2)CC1)NCC(F)(F)F the inhibition was -2.77%. CS(=O)(=O)N1CCC(C(=O)NCc2ccc(Cl)cc2)CC1 showed an inhibition of 8.1%. Compound COc1ccc(-n2nc3cc(C)c(NC(C)=O)cc3n2)cc1 has an inhibition of 1.69%. COC(=O)Cn1c(CN2CCN(C(=O)c3ccco3)CC2)nc2c1c(=O)n(C)c(=O)n2C showed an inhibition of 0.07%. O=P(Cc1cccc[n+]1[O-])(c1ccccc1)c1ccccc1 showed an inhibition of -13.7%. For CC(C)C(c1nnnn1Cc1ccccc1)N1CCN(Cc2ccc3c(c2)OCO3)CC1 (centres undefined), the inhibition was 31.2%. With Cc1nc(SCC(=O)N2CCOCC2)c2c(=O)n(C)c(=O)n(CC(C)C)c2n1 the inhibition was -4.99%. In the case of Cc1onc(-c2ccccc2)c1C(=O)N/N=C/c1ccc([N+](=O)[O-])c(O)c1, the inhibition is reported as 32%. Work on Cc1ccccc1NCC(=O)N/N=C/c1ccc([N+](=O)[O-])cc1 yielded an inhibition of 10%. With CCOC(=O)N/N=C\c1ccc(C)s1 the inhibition was -9.49%. In the case of Cc1ccccc1NCC(=O)N/N=C\C=C\c1cccc([N+](=O)[O-])c1, the inhibition is reported as 44%. Work on O=C(NN=Cc1ccc(N2CCOCC2)s1)c1ccc([N+](=O)[O-])cc1 yielded an inhibition of 0.11%. CCOC(=O)N/N=C/c1ccc(N2CCOCC2)s1 gave an inhibition of 1.14%. For Cc1onc(-c2ccccc2)c1C(=O)N/N=C/c1cccs1, the inhibition was 51.2%. Compound O=C(N/N=C/c1ccc(Br)s1)c1ccc([N+](=O)[O-])cc1 has an inhibition of 10.3%. For CN(Cc1nc2ccccc2c(=O)[nH]1)C(=O)c1ccc(S(=O)(=O)N(C)C)cc1, the inhibition was -7.99%. Work on Cc1ccc(Cc2c(C)c(C#N)c3[nH]c4ccccc4n3c2=O)cc1 yielded an inhibition of 55.7%. Compound COc1ccc(S(=O)(=O)N2CCC(Nc3ccccc3Cl)CC2)cc1 has an inhibition of 35%.
